# PubChem BioAssay (NCATS)
# Inconclusive results are not listed. The source made the active and inactive calls. The call rests on the fitted dose curve.
# Biological target: Estrogen receptor (Homo sapiens) (UniProt P03372)
# Assay: qHTS assay for small molecule agonists of estrogen receptor alpha signaling (AID 588514); further: nearly all actives have a fitted effect of over 70% in size;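 on activation: 0% = vehicle only and 100% = reference agonist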
# Conditions: ER-alpha-UAS-bla HEK293, beta-lactamase ratio, 18 h; series mostly up to 76.8 µM; activation: at the top concentration
# How it was run: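 Cells were plated at 5000/well, incubated 4 hrs at 37 C, dosed with compound titration series, incubated 18 hrs at 37 C, loaded with CCF4 dye for 2 hrs at RT, then fluorescence was read.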
# Potency means the concentration at half of the fitted maximal effect.
# Chain of Estrogen receptor (Homo sapiens) (P03372 whole entry, looked up): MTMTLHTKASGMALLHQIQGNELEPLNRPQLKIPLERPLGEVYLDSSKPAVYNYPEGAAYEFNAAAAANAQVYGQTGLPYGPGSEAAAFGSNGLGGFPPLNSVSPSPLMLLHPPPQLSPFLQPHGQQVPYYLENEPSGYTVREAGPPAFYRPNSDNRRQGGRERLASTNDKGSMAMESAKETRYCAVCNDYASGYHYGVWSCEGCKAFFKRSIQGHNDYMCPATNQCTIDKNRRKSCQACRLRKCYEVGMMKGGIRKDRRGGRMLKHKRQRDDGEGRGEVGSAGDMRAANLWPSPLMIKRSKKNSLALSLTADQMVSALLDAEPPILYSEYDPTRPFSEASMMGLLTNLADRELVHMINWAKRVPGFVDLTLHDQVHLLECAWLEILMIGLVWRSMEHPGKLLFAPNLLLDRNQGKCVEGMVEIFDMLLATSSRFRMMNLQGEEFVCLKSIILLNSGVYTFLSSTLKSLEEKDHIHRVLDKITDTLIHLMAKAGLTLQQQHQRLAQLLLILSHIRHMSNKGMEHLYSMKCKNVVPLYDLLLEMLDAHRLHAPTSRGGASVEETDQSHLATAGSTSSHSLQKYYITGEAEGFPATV
SMILES,activation,Potency
C/C(=N\NC(=O)Nc1cc(F)cc(F)c1)c1ncccc1C(=O)O,2.01% (inactive),
CCCC1COC(Cn2cncn2)(c2ccc(Cl)cc2Cl)O1 (configuration not stated),,inactive
Cc1cnc(C2=NC(C)(C(C)C)C(=O)N2)c(C(=O)O)c1 (configuration not stated),17.9% (inactive),
O=S(=O)(c1ccc(O)cc1)c1ccc(O)cc1,,14.1 µM (active)
CCOP(=O)(O)C(N)=O,-1.08% (inactive),
CCOc1nc(NC)nc(NC(=O)NS(=O)(=O)c2ccccc2C(=O)OC)n1,-15.3% (inactive),
COc1ccc(O)c(C(C)(C)C)c1,-1.81% (inactive),
CCOP(=S)(OCC)SCC(=O)NC(C)C,-1.86% (inactive),
NS(=O)(=O)C(F)(F)C(F)(F)C(F)(F)C(F)(F)C(F)(F)C(F)(F)C(F)(F)C(F)(F)F,16% (inactive),
Clc1ccc([C@]2(Cn3cncn3)C[C@@H](Br)CO2)c(Cl)c1,,inactive
CCOP(=O)(SC(C)CC)SC(C)CC (configuration not stated),2% (inactive),
CNC(=O)Oc1cccc2c1OC(C)(C)C2O (configuration not stated),2.77% (inactive),
C/C(=N\C(N)=O)N(C)Cc1ccc(Cl)nc1,-4% (inactive),
O=S1OC[C@@H]2[C@H](CO1)[C@@]1(Cl)C(Cl)=C(Cl)[C@]2(Cl)C1(Cl)Cl (some centres not stated),16.1% (inactive),
FC(F)(F)c1ccc(OCCCOc2c(Cl)cc(OCC=C(Cl)Cl)cc2Cl)nc1,-0.426% (inactive),
C=CCC1=C(C)[C@@H](OC(=O)[C@@H]2[C@@H](C=C(C)C)C2(C)C)CC1=O,-3.28% (inactive),

SMILES,activation,Potency
Cc1ccccc1C(=O)Nc1cccc(OC(C)C)c1,-5.88% (inactive),
CCOC1Oc2ccc(OS(C)(=O)=O)cc2C1(C)C (configuration not stated),4.77% (inactive),
Nc1ccc([N+](=O)[O-])cc1Cl,-0.279% (inactive),
CCCCC(CC)C(=O)Cl (configuration not stated),-0.466% (inactive),
CCNc1nc(NC(C)(C)C)nc(SC)n1,-1.98% (inactive),
CCOP(=O)(OCC)SCSCC,-1.43% (inactive),
CCOP(=O)(OCC)SCSC(C)(C)C,22.5% (inactive),
CNC(=O)Oc1ccc(N(C)C)c(C)c1,3.73% (inactive),
COC(=O)c1ccccc1CS(=O)(=O)NC(=O)Nc1nc(OC)cc(OC)n1,2.01% (inactive),
Cc1cc(Cl)ccc1OCC(=O)O,-4.35% (inactive),
CCOP(=S)(OCC)Oc1cnc2ccccc2n1,23% (inactive),
CCOP(=S)(S)OCC,1.39% (inactive),
CCCCN(CC)C(=O)SCCC,3.44% (inactive),
O=[N+]([O-])c1ccc(Oc2ccc(C(F)(F)F)cc2[N+](=O)[O-])cc1,-6.22% (inactive),
C/C=C(\C)C(=O)O[C@H]1C[C@@H](OC(C)=O)[C@@]2(C(=O)OC)CO[C@H]3[C@@H](O)[C@@](C)([C@]45O[C@@]4(C)[C@H]4C[C@@H]5O[C@@H]5OC=C[C@@]54O)[C@H]4[C@]1(CO[C@]4(O)C(=O)OC)[C@@H]32,-5.73% (inactive),
C=CC1(C)OC(=O)N(c2cc(Cl)cc(Cl)c2)C1=O (configuration not stated),-1.35% (inactive),
